The text below walks through data of PubChem BioAssay.

Broadly, the viability is a read-out of living cells in per cent, often relative to untreated cells.

The assay is described as follows: Her2 expression decrease, cell viability multiplex – SKBR3 breast tumor cells, AlphaScreen, ATP viability, primary screen (AID 461).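 Note: percent of carrier control wells set as 100% viability.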 The conditions noted are these: SKBR3 Her2 protein level, 18-24 h, measured here: SKBR3 viability, ATP luminescence, at 10 µM. A general note: Bead proximity is the source of the signal in Alpha formats.
`CC1=C(C(=O)OCCOC(C)C)C(c2cc3c(cc2Br)OCO3)C2=C(CCCC2=O)N1` (stereo not given): the viability came to 102%.

Take `O=C(NCC(c1cccnc1)N1CCN(c2ccccc2)CC1)c1ccc2c(c1)OCO2` (stereo not given): the viability is 92%.

With `CCOC(=O)C(NC(C)=O)(NS(=O)(=O)c1ccccc1)C(F)(F)F` (stereo not given), the viability worked out at 122%.

With `CC(C)(C)Nc1nc(NC(C)(C)C)nc(-n2ccnc2)n1`, the viability is 122%.

Turning to `Cc1nc2c3cnn(-c4ccccc4)c3ncn2n1`, the viability worked out at 104%.

Turning to `CCOC(=O)C1CCN(c2c(Nc3ccc4c(c3)OCCO4)c(=O)c2=O)CC1`, the viability is 82.5%.

For `Cc1ccc(SCc2[nH]nc3c2C(c2ccc(C)o2)C(C#N)=C(N)O3)cc1` (stereo not given), the viability amounted to 91%.

Regarding `CCOC(=O)N1CCN(C(=O)CCc2ccc(S(=O)(=O)NCCc3ccccc3)cc2)CC1`, the viability was 89.5%.

Take `O=C(CSc1nnnn1-c1ccc(Cl)cc1)NC(=O)Nc1ccc2c(c1)OCCO2`: the viability was 104%.

Turning to `CCCCn1c(CN2CCN(c3cccc(Cl)c3)CC2)nc2c1c(=O)n(C)c(=O)n2C`, the viability was 111%.

As to `COc1ccc(Cn2c(CCCO)nc3ccccc32)cc1OC`, the viability stood at 98.5%.

On to `CC1(C)NC(=O)N(CC(O)CN(Cc2ccccc2)Cc2ccccc2)C1=O` (stereo not given), for which the viability was determined as 78%.

Turning to `Cc1cc(C)n(C(=O)CNC(=O)C2COc3ccccc3O2)n1` (stereo not given), the viability was found to be 122%.

Take `CCOC(=O)c1ccc2[nH]c(C)c(CN3CCN(C)CC3)c(=O)c2c1`: the viability stood at 114%.

With `Cc1cc(=O)n(C)c(=O)n1CCCNc1ccccc1`, the viability is 82%.

`S=c1[nH]nc(-c2cccc(Br)c2)o1`: the viability is 91%.

On to `Cc1ccc(S(=O)(=O)N2CCN(CCO)CC2)cc1-c1nnc2c3ccccc3c(C)nn12`, for which the viability is 104%.

With `CC1=C(C(=O)Nc2ccccc2)C(c2ccco2)C(C#N)=C(SCC(=O)Nc2cccc(C)c2C)N1` (stereo not given), the viability was determined as 104%.

As to `CCOC(=O)c1cc(CC)sc1NC(=O)CCC(=O)O`, the viability was found to be 121%.

As to `O=C(NCC(c1cccnc1)N1CCOCC1)c1cccs1` (stereo not given), the viability turned out to be 101%.

In the case of `O=c1cc(-c2ccccc2)[nH]c2nc3ccccc3n12`, the viability was found to be 90.5%.

For `O=C(c1ccccc1-c1ccccc1)N1CCN(c2ccccn2)CC1`, the viability was 69.5%.

On to `CCc1ccccc1NC(=O)CSc1nc2n[nH]c(C)c2c(=N)n1-c1ccc(OC)cc1`, for which the viability is 98.5%.

In the case of `Cc1cccc(C)c1NC(=O)CC(NCc1ccco1)C(=O)O` (stereo not given), the viability was 116%.

Consider `Cc1noc(NS(=O)(=O)c2ccc(N3C(=O)c4ccccc4C3=O)cc2)c1C`, for which the viability was found to be 116%.

As to `O=C(NC(C(=O)c1ccccc1)n1ccc(=O)[nH]c1=O)c1ccccc1` (stereo not given), the viability came to 98.5%.

For `CCc1nnc(NC(=O)NCN2C(=O)C3C4C=CC(C4)C3C2=O)s1` (stereo not given), the viability was found to be 123%.

Consider `Cc1cc(C)c(C)c(S(=O)(=O)Nc2ccc(O)cc2)c1C`, for which the viability was determined as 100%.

Turning to `COc1cccc(C(c2nnnn2CCc2ccccc2)N2CCN(c3ccccc3)CC2)c1OC` (stereo not given), the viability turned out to be 91%.

Regarding `O=C(CSc1nc(-c2ccccc2)cs1)NCc1ccco1`, the viability came to 100%.

As for `Cc1cccc2cc(CN(CCCO)C(=O)Nc3ccc(Cl)cc3)c(=O)[nH]c12`, the viability worked out at 74%.

Take `O=C(O)c1oc2ccccc2c1-n1cccc1`: the viability was 102%.

On to `O=C1CCc2cc(S(=O)(=O)N3CCC(C(=O)Nc4nccs4)CC3)ccc2N1`, for which the viability amounted to 98%.

For the molecule `CC(=O)N1C(=O)C2(C(C#N)=C(N)Oc3cc(C)oc(=O)c32)c2ccccc21` (stereo not given), the viability is 95.5%.

Consider `CCOc1ccc(C(=O)N2CCN(c3ccccc3)CC2)cc1OCC`, for which the viability was 104%.

For `O=C(Cn1cnc2c(nnn2Cc2ccccc2)c1=O)c1ccc(Cl)cc1`, the viability was determined as 93.5%.

Consider `CCCNS(=O)(=O)c1ccc(OCC(=O)NCc2ccc3c(c2)OCO3)cc1`, for which the viability was 105%.

On to `COCCN(C(=O)CCC(=O)Nc1ccccn1)C(C(=O)NC1CCCC1)c1ccc(OC)cc1` (stereo not given), for which the viability came to 106%.

As to `Cn1c(=O)n(CC(=O)OCc2ccccc2)c(=O)c2c1nc1n2CCCN1C1CCCCC1`, the viability amounted to 81%.

Take `CCOc1ccc(-c2nnn(CCC(=O)O)n2)cc1OC`: the viability turned out to be 95.5%.
